# Values joined by “and” are separate entries in the source; they are usually repeats but may differ in a detail not shown here. Equal entries are not always repeated. Records with an inconclusive call do not appear. Entries that show only a call come without a potency. Some compounds were tested as several samples or in several runs, with calls that do not always agree. Active and inactive are the calls of the source. Unless noted, calls come from the whole dose curve; as a rule, active = well fitted curve in the direction sought with a large enough effect in the repeat runs; inconclusive = weak or mixed curves; inactive = no such curve, though single readings can be large; an effect the other way counts as inactive or inconclusive.
# Key:
# [1] = qHTS assay for identifying genotoxic compounds that show differential cytotoxicity against isogenic chicken DT40 cell lines with known DNA damage response pathways - wild type cell line (AID 743012); note: nearly all actives have a fitted effect of over 60% in size; note: potency is the fitted concentration of half-maximal effect
# How it was run: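 Viability of DNA repair-proficient chicken DT40 cells was assessed by CellTiter-Glo luminescence following 40 h compound exposure at 37 C/5% CO2.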
# [2] = qHTS assay for identifying genotoxic compounds that show differential cytotoxicity against isogenic chicken DT40 cell lines with known DNA damage response pathways - Rev3 mutant cell line (AID 743014); note: nearly all actives have a fitted effect of over 55% in size; note: potency is the fitted concentration of half-maximal effect
# [3] = qHTS assay for identifying genotoxic compounds that show differential cytotoxicity against isogenic chicken DT40 cell lines with known DNA damage response pathways - Rad54/Ku70 mutant cell line (AID 743015); note: nearly all actives have a fitted effect of over 60% in size; note: potency is the fitted concentration of half-maximal effect
# [4] = qHTS assay to identify small molecule antagonists of the androgen receptor (AR) signaling pathway - cell viability counter screen (AID 743033; note: nearly all actives have a fitted effect of over 45% in size)
# [5] = qHTS assay to identify small molecule antagonists of the androgen receptor (AR) signaling pathway using the MDA cell line - cell viability counter screen (AID 743041; note: nearly all actives have a fitted effect of over 45% in size)
# How it was run: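 qHTS viability read-out; MDA-kb2 AR-luc; R1881-stimulated; 16 h exposure at 37C, 0% CO2; CellTiter-Fluor, 30 min; fluorescence intensity.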
# [6] = biological target: Androgen receptor (Homo sapiens) (UniProt P10275); assay: qHTS assay to identify small molecule antagonists of the androgen receptor (AR) signaling pathway (AID 743035; active = well fitted inhibition curve with a large enough effect in the signal ratio in the repeat runs, not every such curve was filed as active; the % refers to the signal ratio)
# Sequence of Androgen receptor (Homo sapiens) (P10275 whole entry, looked up): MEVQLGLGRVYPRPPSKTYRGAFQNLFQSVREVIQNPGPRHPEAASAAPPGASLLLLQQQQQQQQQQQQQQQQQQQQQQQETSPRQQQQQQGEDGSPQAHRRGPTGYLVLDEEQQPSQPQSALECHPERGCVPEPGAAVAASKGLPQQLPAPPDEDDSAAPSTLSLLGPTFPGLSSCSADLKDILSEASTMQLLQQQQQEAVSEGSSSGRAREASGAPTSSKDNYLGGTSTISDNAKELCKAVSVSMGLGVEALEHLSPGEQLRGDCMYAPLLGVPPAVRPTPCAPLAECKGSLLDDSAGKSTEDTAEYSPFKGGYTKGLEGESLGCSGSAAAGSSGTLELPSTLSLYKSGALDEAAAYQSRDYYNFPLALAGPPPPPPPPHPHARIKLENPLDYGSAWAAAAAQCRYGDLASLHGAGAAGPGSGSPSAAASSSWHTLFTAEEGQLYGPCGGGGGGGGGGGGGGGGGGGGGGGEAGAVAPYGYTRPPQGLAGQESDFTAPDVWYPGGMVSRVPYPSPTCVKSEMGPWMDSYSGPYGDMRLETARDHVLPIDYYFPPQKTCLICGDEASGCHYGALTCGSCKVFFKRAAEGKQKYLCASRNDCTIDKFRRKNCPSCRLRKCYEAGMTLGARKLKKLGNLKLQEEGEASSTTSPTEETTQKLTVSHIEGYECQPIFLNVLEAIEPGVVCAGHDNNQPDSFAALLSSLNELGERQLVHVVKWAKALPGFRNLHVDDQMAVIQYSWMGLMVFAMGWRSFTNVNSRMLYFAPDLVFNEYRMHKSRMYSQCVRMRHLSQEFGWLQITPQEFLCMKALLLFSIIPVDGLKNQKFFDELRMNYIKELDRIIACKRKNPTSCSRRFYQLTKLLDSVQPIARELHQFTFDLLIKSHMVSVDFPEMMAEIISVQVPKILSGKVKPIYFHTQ
# How it was run: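 Reporter HEK293 cells were exposed to compounds and R1881 overnight (16 h, 37C); beta-lactamase activity was then quantified by FRET fluorescence.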
# [7] = biological target: Androgen receptor (Homo sapiens) (UniProt P10275); assay: qHTS assay to identify small molecule agonists of the androgen receptor (AR) signaling pathway (AID 743036; active = well fitted activation curve with a large enough effect in the signal ratio in the repeat runs, with a control signal flat, not every such curve was filed as active; the % refers to the signal ratio)
# How it was run: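 Activation was read as beta-lactamase FRET signal from LiveBLAzer B/G substrate, added for 2 h at room temperature. Before that, GeneBLAzer AR-UAS-bla GripTite (HEK293) cells had 16 h compound exposure at 37C.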
# [8] = biological target: Androgen receptor (Homo sapiens) (UniProt P10275); assay: qHTS assay to identify small molecule agonists of the androgen receptor (AR) signaling pathway using the MDA cell line (AID 743040; note: nearly all actives have a fitted effect of over 20% in size); conditions: MDA-kb2 AR-luc cells, MMTV luciferase, 16 h; at 70.3 µM (top of the series); stronger effect = higher value
# How it was run: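 Agonist activity is measured as luciferase luminescence in human MDA-kb2 cells whose MMTV reporter responds to both AR and GR. Compounds in DMSO incubate 16 h at 37C, 0% CO2, and ONE-Glo is read after 30 min.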
# [9] = biological target: Androgen receptor (Homo sapiens) (UniProt P10275); assay: qHTS assay to identify small molecule antagonists of the androgen receptor (AR) signaling pathway using the MDA cell line (AID 743042; note: nearly all actives have a fitted effect of over 55% in size)
# How it was run: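 MDA-kb2 cells (human breast carcinoma, stably carrying an MMTV-luciferase reporter responsive to AR and GR) were plated at 3,000 cells/well and preincubated 5 hr at 37C, then given compound plus R1881 agonist for 16 h. ONE-Glo luminescence was read.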
smiles,measurement,setting,value
CCN(CC)CCNC(=O)c1ccc(N)cc1,Potency,[1],inactive
same,Potency,[2],inactive
same,Potency,[3],inactive
same,Potency,[4],inactive
same,Potency,[5],inactive
O=c1n(CCCN2CCN(c3cccc(Cl)c3)CC2)nc2ccccn12,Potency,[1],inactive and 54.5 µM (active)
same,Potency,[2],inactive and 54.5 µM (active)
same,Potency,[3],inactive and 43.3 µM (active)
same,Potency,[4],inactive
same,Potency,[5],inactive
COc1c2ccoc2cc2oc(=O)ccc12,Potency,[1],inactive
same,Potency,[2],inactive
same,Potency,[4],inactive
same,Potency,[5],inactive
O=C(c1ccccc1)c1ccc(O)c(O)c1O,Potency,[2],61.1 µM (active)
same,Potency,[3],61.1 µM (active)
same,Potency,[4],inactive
same,Potency,[5],inactive
OCCOCCOCCOCCOCCO,Potency,[1],inactive
same,Potency,[2],inactive and 24.3 µM (active)
same,Potency,[4],inactive
same,Potency,[5],inactive
Cc1cc(C)cc(O)c1,Potency,[1],inactive
same,Potency,[2],inactive
same,Potency,[3],inactive
same,Potency,[4],inactive
same,Potency,[5],inactive
CC(C)(C)NC[C@H](O)COc1nsnc1N1CCOCC1,Potency,[1],inactive
same,Potency,[2],inactive
same,Potency,[3],inactive
same,Potency,[4],inactive
same,Potency,[5],inactive
CCCCCCCCCCCC(=O)N(C)CC(=O)O,Potency,[2],66.4 µM (active)
same,"activity, negative = cytotoxicity",[2],3.78% [at 8.53 µM] (inactive)
same,"activity change, negative = cytotoxicity",[4],1.79% [at 7.04 µM] (inactive)
same,Potency,[5],inactive
CC(=O)OC(C)(C)C1CC=C(C)CC1 (stereo not drawn),Potency,[1],inactive
same,Potency,[2],inactive
same,Potency,[3],inactive and 54.5 µM (active)
same,Potency,[4],inactive
same,Potency,[5],inactive
O=C(Cl)c1ccc(C(=O)Cl)cc1,Potency,[1],inactive
same,Potency,[2],inactive
same,Potency,[3],inactive
same,Potency,[4],inactive
same,Potency,[5],inactive
C=C1C[C@]23C[C@@]1(O)CC[C@H]2[C@@]12C=C[C@H](O)[C@@](C)(C(=O)O1)[C@H]2[C@@H]3C(=O)O,Potency,[1],inactive
same,Potency,[2],inactive
same,Potency,[3],inactive
same,Potency,[4],inactive
same,Potency,[5],inactive
CC[N+](CC)(CC(=O)Nc1c(C)cccc1C)Cc1ccccc1,Potency,[1],inactive and 43.3 µM (active)
same,Potency,[2],inactive and 30.6 µM (active)
same,Potency,[3],inactive
same,Potency,[4],inactive
same,Potency,[5],inactive
CC(COCC(C)OC(=O)c1ccccc1)OC(=O)c1ccccc1 (stereo not drawn),Potency,[2],inactive
same,Potency,[3],61.1 µM (active)
same,Potency,[4],inactive
same,Potency,[5],inactive
CC(C)(CO)CO,Potency,[1],inactive
same,Potency,[2],inactive
same,Potency,[4],inactive
same,Potency,[6],inactive
same,Potency,[7],inactive
same,activity change,[8],0.0392% (inactive) and -0.381% (inactive)
same,Potency,[5],inactive
same,Potency,[9],inactive
CC/C(C)=N/O,Potency,[1],inactive
same,Potency,[2],inactive
same,Potency,[3],inactive
same,Potency,[4],inactive
same,Potency,[5],inactive
